Experimental data reported in PubChem BioAssay (NCATS).
Records with an inconclusive call do not appear. Unmarked numbers belong to inactive results. Activity calls are given as the source filed them. The call rests on the fitted dose curve; in most records, active means well fitted cell-killing curve with a large enough effect; inconclusive means small, poorly fitted or top-dose-only effect, or effect the other way; inactive means no such curve, though single readings can be large or run the other way.

Test: Quantitative High-Throughput drug screen in 47 multiple myeloma cell lines against the NCATS MIPE library collection: LP1_DSMZ cell viability assay (AID 1918982); further: nearly all actives have a fitted effect of over 35% in size
Conditions: LP1 myeloma viability, CellTiter-Glo ATP luminescence, 48 h; series mostly up to 45.8 µM; viability (% of control): at the top concentration
Method in brief: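 Inhibition of viability over 48 h was scored by ATP content (CellTiter-Glo) in 500-cell wells. Zero and full viability were defined by media-only and DMSO-only wells.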
Potency means the concentration at half of the fitted maximal effect.

Structure (SMILES)	viability (% of control)	Potency
Nc1cccc2c1C(=O)N(C1CCC(=O)NC1=O)C2=O (stereo not given)	70.8%	
COc1cc(OC)c(NC(=O)Nc2cc(C)on2)cc1Cl	109%	
COC(=O)[C@@H]1[C@H]2C[C@@H]3c4[nH]c5ccccc5c4CCN3C[C@@H]2CC[C@@H]1O	104%	
C[N+](C)([O-])CCNc1ccc(NCC[N+](C)(C)[O-])c2c1C(=O)c1c(O)ccc(O)c1C2=O	106%	
C=C1CCC2[C@](C)(CO)C(O)CC[C@]2(C)C1CC=C1C(=O)OCC1O (stereo not given in full)	118% [at 92.2 µM]	
O=C1c2c(O)cccc2[C@@H]([C@@H]2O[C@H](CO)[C@@H](O)[C@H](O)[C@H]2O)c2cc(CO)cc(O)c21	113%	
CC(C)n1cnc2c(NCCc3ccc(O)cc3)nc(-c3csc4ccccc34)nc21		16.6 µM (active)
CCCNC(=O)[C@H]1O[C@H]1C(=O)N[C@H](C(=O)N1CCC[C@@H]1C(=O)OC)C(C)CC (stereo not given in full)		14.8 µM (active)
CC(=O)O[C@H]1C[C@@H]2CC[C@H]3[C@H]4C[C@H]([N+]5(C)CCCCC5)[C@@H](OC(C)=O)[C@@]4(C)CC[C@@H]3[C@@]2(C)C[C@H]1[N+]1(C)CCCCC1	103%	
COc1cc(C(C)C)c(Oc2cnc(NC(CO)CO)nc2N)cc1I	96.4%	
Cc1cc(-c2nnc3n2CCCCC3)c(C)n1-c1ccccc1	83.5%	
O=S(=O)(O)CCSSCCS(=O)(=O)O	111%	
c1coc(CNc2ncnc3nc[nH]c23)c1	98.4%	
O=C(CN1C(=O)C2(CCCC2)NC[C@H]1c1cc(F)cc(F)c1)Nc1ccc2c(c1)C[C@@]1(C2)C(=O)Nc2ncccc21	74.7%	
CC(=O)N[C@H]1[C@@H]([C@H](O)[C@H](O)CO)OC(C(=O)O)=C[C@@H]1N=C(N)N	102%	
C[C@H](CCC(=O)O)[C@H]1CC[C@H]2[C@@H]3[C@H](O)C[C@@H]4C[C@H](O)CC[C@]4(C)[C@@H]3CC[C@]12C	113%	
CN(C)CC(=O)N1CCC(c2ccc(NC(=O)c3ncc(C#N)[nH]3)c(C3=CCCCC3)c2)CC1	108%	
CON=C(C(=O)N[C@@H]1C(=O)N2C(C(=O)O)=C(CSC(=O)c3ccco3)CS[C@H]12)c1csc(N)n1	88%	
CC[C@H]1OC(=O)[C@H](C)[C@@H](O[C@H]2C[C@@](C)(OC)[C@@H](O)[C@H](C)O2)[C@H](C)[C@@H](O[C@@H]2O[C@H](C)C[C@H](N(C)C)[C@@H]2O)[C@](C)(OC)C[C@@H](C)C(=O)[C@H](C)[C@@H](O)[C@]1(C)O	97.7%	
COC(=O)[C@@H]1CC2=CC(=O)CC[C@]2(C)[C@@]23O[C@@H]2C[C@@]2(C)[C@H](CC[C@@]24CCC(=O)O4)[C@@H]13	113%	
C[C@@H](NCc1cc2ccccc2[nH]1)c1cccc2ccccc12	111%	
CC1=C(C(=O)Nc2cc3cn[nH]c3cc2F)C(c2ccc(Cl)cc2F)N=C(c2ccnc(Cl)c2)N1 (stereo not given)	104%	
C=C1C(=CC=C2CCC[C@]3(C)[C@@H]([C@H](C)CCCC(C)(C)O)CC[C@@H]23)C[C@@H](O)C[C@@H]1O		20.9 µM (active)
COC1=C(OC)C(=O)C(CC=C(C)CCC=C(C)CCC=C(C)CCC=C(C)CCC=C(C)CCC=C(C)CCC=C(C)CCC=C(C)CCC=C(C)CCC=C(C)C)=C(C)C1=O	96.9%	
CC(=O)O[C@H]1C[C@@H]2CC[C@H]3[C@H]4C[C@H]([N+]5(C)CCCCC5)[C@@H](OC(C)=O)[C@@]4(C)CC[C@@H]3[C@@]2(C)C[C@H]1N1CCCCC1	104%	
